Measurements from ChEMBL document CHEMBL1961873, “Compounds: GSK PKIS; Assays: Nanosyn kinase panel” (2012).

Tests used:
[1] = molecular target: T1, Serine/threonine-protein kinase TBK1 (Homo sapiens) (UniProt Q9UHD2); settings: at 1 µM;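 also: values are mean inhibition of TBK1, screened as part of the GSK published kinase inhibitor set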
T1 sequence (whole entry): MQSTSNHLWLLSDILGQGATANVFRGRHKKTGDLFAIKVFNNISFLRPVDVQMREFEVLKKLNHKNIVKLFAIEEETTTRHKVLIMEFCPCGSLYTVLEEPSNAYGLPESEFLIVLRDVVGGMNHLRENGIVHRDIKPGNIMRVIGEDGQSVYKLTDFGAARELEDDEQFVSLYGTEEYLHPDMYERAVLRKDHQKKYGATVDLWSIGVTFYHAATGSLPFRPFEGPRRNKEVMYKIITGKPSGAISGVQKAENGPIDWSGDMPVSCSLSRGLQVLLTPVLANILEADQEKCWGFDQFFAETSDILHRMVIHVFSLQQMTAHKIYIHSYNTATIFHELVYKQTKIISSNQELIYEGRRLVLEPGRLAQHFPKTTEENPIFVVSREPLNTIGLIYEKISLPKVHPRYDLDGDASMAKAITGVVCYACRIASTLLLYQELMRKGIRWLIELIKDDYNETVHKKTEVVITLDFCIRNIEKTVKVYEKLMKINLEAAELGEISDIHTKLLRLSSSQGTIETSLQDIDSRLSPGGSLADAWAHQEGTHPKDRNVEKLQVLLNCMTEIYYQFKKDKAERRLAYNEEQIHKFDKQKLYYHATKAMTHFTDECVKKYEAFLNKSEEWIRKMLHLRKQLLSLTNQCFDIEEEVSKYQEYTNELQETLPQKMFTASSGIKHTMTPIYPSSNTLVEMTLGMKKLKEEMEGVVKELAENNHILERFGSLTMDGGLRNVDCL

[2] = molecular target: T2, Testis-specific serine/threonine-protein kinase 1 (Homo sapiens) (UniProt Q9BXA7); settings: at 0.1 µM
T2 sequence (whole entry): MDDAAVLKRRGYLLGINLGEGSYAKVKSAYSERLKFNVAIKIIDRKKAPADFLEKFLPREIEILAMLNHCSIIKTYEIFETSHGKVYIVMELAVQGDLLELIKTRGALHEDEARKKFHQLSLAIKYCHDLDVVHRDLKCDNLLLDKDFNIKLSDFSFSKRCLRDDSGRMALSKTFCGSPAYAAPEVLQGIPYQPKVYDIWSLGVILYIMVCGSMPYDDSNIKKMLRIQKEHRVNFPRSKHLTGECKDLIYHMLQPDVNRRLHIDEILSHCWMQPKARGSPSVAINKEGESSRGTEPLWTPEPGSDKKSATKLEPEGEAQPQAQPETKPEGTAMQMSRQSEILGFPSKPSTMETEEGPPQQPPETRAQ

[3] = molecular target: T2, Testis-specific serine/threonine-protein kinase 1 (Homo sapiens); settings: at 1 µM
[4] = molecular target: T3, Testis-specific serine/threonine-protein kinase 2 (Homo sapiens) (UniProt Q96PF2); settings: at 0.1 µM
T3 sequence (whole entry): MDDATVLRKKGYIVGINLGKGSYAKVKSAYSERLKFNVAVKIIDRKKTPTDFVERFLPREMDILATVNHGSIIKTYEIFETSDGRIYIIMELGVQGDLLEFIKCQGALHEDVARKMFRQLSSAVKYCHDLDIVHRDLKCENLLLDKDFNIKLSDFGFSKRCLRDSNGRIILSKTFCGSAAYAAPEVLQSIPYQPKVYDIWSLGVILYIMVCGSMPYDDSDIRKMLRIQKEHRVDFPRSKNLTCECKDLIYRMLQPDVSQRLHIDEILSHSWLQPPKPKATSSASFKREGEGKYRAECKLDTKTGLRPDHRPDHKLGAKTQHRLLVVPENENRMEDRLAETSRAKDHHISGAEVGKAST

[5] = molecular target: T3, Testis-specific serine/threonine-protein kinase 2 (Homo sapiens); settings: at 1 µM
[6] = molecular target: Casein kinase I isoform alpha (Homo sapiens) (UniProt P48729); settings: at 0.1 µM
Casein kinase I isoform alpha (Homo sapiens), sequence (P48729 2-337 limits assumed): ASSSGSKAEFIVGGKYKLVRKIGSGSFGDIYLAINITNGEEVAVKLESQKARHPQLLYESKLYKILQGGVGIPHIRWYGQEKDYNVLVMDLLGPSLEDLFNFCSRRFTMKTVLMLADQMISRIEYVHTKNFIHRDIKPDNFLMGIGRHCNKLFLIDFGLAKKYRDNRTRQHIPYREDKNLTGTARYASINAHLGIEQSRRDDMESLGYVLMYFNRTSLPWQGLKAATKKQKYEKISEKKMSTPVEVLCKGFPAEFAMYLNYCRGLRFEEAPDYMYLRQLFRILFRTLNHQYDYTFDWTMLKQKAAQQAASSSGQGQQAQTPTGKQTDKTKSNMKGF

[7] = molecular target: Casein kinase I isoform alpha (Homo sapiens) (UniProt P48729); settings: at 1 µM
[8] = molecular target: Casein kinase I isoform gamma-1 (Homo sapiens) (UniProt Q9HCP0); settings: at 0.1 µM
Casein kinase I isoform gamma-1 (Homo sapiens), sequence (Q9HCP0 whole entry, looked up, canonical isoform): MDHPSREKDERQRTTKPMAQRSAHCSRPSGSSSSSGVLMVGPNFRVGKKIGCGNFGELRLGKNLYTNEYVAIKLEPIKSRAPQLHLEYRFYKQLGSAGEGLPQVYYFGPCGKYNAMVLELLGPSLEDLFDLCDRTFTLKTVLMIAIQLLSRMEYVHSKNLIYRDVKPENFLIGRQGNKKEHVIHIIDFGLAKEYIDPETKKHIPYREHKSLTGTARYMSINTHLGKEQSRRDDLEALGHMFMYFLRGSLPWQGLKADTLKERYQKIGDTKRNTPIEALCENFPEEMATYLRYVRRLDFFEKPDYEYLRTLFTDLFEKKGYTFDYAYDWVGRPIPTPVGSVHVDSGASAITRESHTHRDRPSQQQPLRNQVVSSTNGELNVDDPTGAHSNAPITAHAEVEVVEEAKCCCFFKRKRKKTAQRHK

[9] = molecular target: Casein kinase I isoform gamma-1 (Homo sapiens) (UniProt Q9HCP0); settings: at 1 µM
[10] = molecular target: Casein kinase I isoform gamma-2 (Homo sapiens) (UniProt P78368); settings: at 0.1 µM
Casein kinase I isoform gamma-2 (Homo sapiens), sequence (P78368 whole entry, looked up, canonical isoform): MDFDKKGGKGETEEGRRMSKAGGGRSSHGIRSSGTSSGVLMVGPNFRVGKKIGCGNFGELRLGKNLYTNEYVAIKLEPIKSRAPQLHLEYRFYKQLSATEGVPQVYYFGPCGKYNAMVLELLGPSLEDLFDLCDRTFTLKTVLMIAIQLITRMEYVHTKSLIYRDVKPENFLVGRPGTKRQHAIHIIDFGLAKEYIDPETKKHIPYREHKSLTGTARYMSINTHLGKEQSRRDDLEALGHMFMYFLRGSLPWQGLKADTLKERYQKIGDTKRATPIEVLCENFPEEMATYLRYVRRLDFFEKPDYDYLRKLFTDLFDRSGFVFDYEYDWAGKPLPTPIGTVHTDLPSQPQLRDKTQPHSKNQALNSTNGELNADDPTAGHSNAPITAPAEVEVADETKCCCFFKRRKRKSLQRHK

[11] = molecular target: Casein kinase I isoform gamma-2 (Homo sapiens) (UniProt P78368); settings: at 1 µM
[12] = molecular target: Casein kinase I isoform gamma-3 (Homo sapiens) (UniProt Q9Y6M4); settings: at 0.1 µM
Casein kinase I isoform gamma-3 (Homo sapiens), sequence (Q9Y6M4 whole entry, looked up, canonical isoform): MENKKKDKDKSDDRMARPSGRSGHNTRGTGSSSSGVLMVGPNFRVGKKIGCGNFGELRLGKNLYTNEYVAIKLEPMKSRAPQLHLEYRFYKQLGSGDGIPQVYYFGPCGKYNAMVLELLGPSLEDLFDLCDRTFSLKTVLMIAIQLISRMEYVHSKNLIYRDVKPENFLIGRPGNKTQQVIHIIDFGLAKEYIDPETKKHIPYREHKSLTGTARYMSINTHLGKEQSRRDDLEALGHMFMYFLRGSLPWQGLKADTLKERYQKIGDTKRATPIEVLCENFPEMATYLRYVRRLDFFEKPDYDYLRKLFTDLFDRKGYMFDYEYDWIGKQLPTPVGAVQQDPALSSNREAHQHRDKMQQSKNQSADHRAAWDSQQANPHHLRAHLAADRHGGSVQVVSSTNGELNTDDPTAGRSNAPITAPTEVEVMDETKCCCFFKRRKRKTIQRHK

[13] = molecular target: Casein kinase I isoform gamma-3 (Homo sapiens) (UniProt Q9Y6M4); settings: at 1 µM
[14] = molecular target: Cyclin-dependent kinase 1 (Homo sapiens) (UniProt P06493); settings: at 0.1 µM
Cyclin-dependent kinase 1 (Homo sapiens), sequence (P06493 whole entry, looked up): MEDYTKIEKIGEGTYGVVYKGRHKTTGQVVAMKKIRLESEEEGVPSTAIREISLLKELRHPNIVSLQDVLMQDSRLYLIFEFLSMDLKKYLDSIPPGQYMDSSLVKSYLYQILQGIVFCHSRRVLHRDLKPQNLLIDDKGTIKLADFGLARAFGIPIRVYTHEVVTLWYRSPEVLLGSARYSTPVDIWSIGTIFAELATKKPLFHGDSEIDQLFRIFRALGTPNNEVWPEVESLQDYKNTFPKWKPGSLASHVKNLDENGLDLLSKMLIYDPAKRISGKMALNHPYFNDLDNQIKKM

[15] = molecular target: Cyclin-dependent kinase 1 (Homo sapiens) (UniProt P06493); settings: at 1 µM
[16] = molecular target: Cyclin-dependent kinase 2 (Homo sapiens) (UniProt P24941); settings: at 0.1 µM
[17] = molecular target: Cyclin-dependent kinase 2 (Homo sapiens) (UniProt P24941); settings: at 1 µM
[18] = molecular target: Cyclin-dependent kinase 2 (Homo sapiens) (UniProt P24941); settings: at 0.1 µM; remark: listed apart in the source
[19] = molecular target: Cyclin-dependent kinase 2 (Homo sapiens) (UniProt P24941); settings: at 1 µM; remark: listed apart in the source
[20] = molecular target: CDK3/Cyclin E (Homo sapiens) (UniProt P24864+Q00526); settings: at 0.1 µM;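 also: reported percentages are mean inhibition values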
CDK3/Cyclin E (Homo sapiens), sequence (P24864 whole entry, looked up): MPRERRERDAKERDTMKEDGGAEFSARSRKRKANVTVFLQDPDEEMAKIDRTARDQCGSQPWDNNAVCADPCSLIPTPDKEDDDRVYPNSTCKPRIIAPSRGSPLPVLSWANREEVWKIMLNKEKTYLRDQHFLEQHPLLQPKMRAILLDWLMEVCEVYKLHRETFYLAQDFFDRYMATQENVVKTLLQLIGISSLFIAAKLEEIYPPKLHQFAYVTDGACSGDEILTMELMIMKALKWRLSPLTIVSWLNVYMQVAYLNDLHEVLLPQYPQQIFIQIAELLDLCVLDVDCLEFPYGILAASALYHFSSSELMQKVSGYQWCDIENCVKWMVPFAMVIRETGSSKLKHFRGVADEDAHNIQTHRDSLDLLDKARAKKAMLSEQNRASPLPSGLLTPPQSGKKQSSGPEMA
CDK3/Cyclin E (Homo sapiens), sequence (Q00526 whole entry, looked up): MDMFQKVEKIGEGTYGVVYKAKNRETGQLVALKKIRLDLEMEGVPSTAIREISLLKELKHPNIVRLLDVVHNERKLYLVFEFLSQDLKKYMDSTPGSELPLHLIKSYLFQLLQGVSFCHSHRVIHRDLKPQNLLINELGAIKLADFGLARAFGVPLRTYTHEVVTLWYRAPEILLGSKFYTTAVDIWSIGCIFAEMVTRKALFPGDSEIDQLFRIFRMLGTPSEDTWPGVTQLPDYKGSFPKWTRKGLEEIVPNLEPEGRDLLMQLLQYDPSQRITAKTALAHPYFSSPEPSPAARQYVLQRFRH

| SMILES | inhibition [1] [%] | inhibition [2] [%] | inhibition [3] [%] | inhibition [4] [%] | inhibition [5] [%] | inhibition [6] [%] | inhibition [7] [%] | inhibition [8] [%] | inhibition [9] [%] | inhibition [10] [%] | inhibition [11] [%] | inhibition [12] [%] | inhibition [13] [%] | inhibition [14] [%] | inhibition [15] [%] | inhibition [16] [%] | inhibition [17] [%] | inhibition [18] [%] | inhibition [19] [%] | inhibition [20] [%] |
| --- | --- | --- | --- | --- | --- | --- | --- | --- | --- | --- | --- | --- | --- | --- | --- | --- | --- | --- | --- | --- |
| COc1cc(C)c(NC(=O)CN(C)C)cc1Nc1nc(Nc2cccc(F)c2C(N)=O)c2cc[nH]c2n1 | 25.5 | 61.6 | 89.3 | 31.8 | 73.2 | -0.74 | 21.5 | 2.04 | 12.9 | 1.61 | 20 | 1.69 | 20.6 | -0.88 | -1.98 | 0.1 | -9.04 | -0.26 | 0.04 | -0.76 |
| COc1ccc2cc(-c3c(-c4ccncc4)nc(-c4ccc([S+](C)[O-])cc4)n3C)ccc2c1 (configuration not stated) | 3.63 | 3.26 | 1.1 | -0.32 | -0.74 | 1.18 | 3.66 | 3.32 | 2.97 | 2 | 2.6 | 1.16 | 3.28 | 0.99 | 2.01 | 1.21 | 1.86 | 3.23 | 3.44 | 4.02 |
| O=C1NC(=O)C(c2cccc(Cl)c2)=C1Nc1ccc(O)c(Cl)c1 | 23.9 | 1.11 | 1.63 | -0.57 | 0.16 | 1.72 | 9.44 | 0.2 | 1.3 | 0.09 | 0.54 | 1.06 | 0.9 | 0.73 | 7.55 | 1.84 | 6.86 | 2.79 | 10.6 | 3.01 |
| Cc1ccc(NC(=O)c2ccnc(N3CCCC3)c2)cc1-c1ccc(C(=O)NCC2CC2)cc1 | 8.32 | 3.77 | 3.59 | 1.08 | 1.39 | 5.28 | 2.01 | 0.99 | 3.3 | -0.87 | 2.39 | 0.96 | 2.49 | -0.58 | 2.14 | -0.92 | 2.88 | 6.57 | 6.44 | 9.73 |
| COc1cc2ncn(-c3cc(O[C@@H](C)c4ccccc4Cl)c(C(N)=O)s3)c2cc1OC | 27 | 3.02 | 5.73 | 1.37 | 1.24 | 4.77 | 4.44 | 4.61 | 5.05 | 4.07 | 5.19 | 3.46 | 3.53 | -0.28 | 2.69 |  |  |  |  | -0.85 |
| Nc1nc(-c2ccc3c(c2)C(=Cc2cc(Br)c(O)c(Br)c2)C(=O)N3)cs1 | 0.36 | -0.52 | -0.1 | -1.49 | 0.36 | -0.89 | -1.31 | -1.34 | -1.14 | -1.3 | -0.74 | -2.56 | 0.95 | 0.71 |  | 1.38 | -0.83 | -0.42 | 2.91 | 0.55 |
| CCn1c(-c2nonc2N)nc2c(N3CCCC3)nccc21 | 2.54 | 0.01 | -0.07 | -0.87 | 0.44 | -0.35 | 0.23 | -0.72 | -0.83 | -0.88 | -0.7 | -0.94 | -0.62 | 0.79 | 2.89 | 1 |  | 0.81 | 5.24 | 0.91 |
| CC1=C(C(=O)Nc2ccc3[nH]ncc3c2)C(c2ccc(F)cc2)NC(=O)N1 (configuration not stated) | 3.11 | 1.04 | 1.21 | 1.2 | 1.4 | 0.46 | 1.43 | 1.54 | 2.31 | 1.41 | 1.77 | 0.29 | 0.47 | 0.21 | -0.93 | 3.84 | 7.76 | 2.47 | 9.24 | 3.12 |
| COc1ccccc1Nc1ncc(-c2ccccc2)o1 | 2.91 | 4.78 | 4.46 | 2.44 | 2.11 | 2.14 | 2.52 | 4.56 | 5.25 | 4.37 | 3.85 | 3.77 | 5.78 |  | 0.64 | 2.24 | 3.34 | 1.7 | 4.15 | -1.03 |
| [O-][S+]1CCN(Cc2ccc(-c3ccc4ncnc(Nc5ccc(OCc6ccccc6)c(F)c5)c4c3)o2)CC1 | 2.87 | 1.77 | 0.49 | 0.63 | -1.37 | 2.43 | 4.39 | 2.09 | 3.44 | 1.93 | 3.2 | 1.87 | 3.97 | 0.66 | 0.48 | 1.07 | -1.12 | 1.88 | 2.86 | 5.36 |
| COC(=O)Nc1nc2cc(Oc3cccc(NC(=O)Nc4cc(C(F)(F)F)ccc4F)c3)ccc2[nH]1 | 4.23 | -0.26 | -0.63 | -0.42 | -1.58 | -1.03 | -0.8 | 0.24 | 0.48 | -0.21 | -0.35 | -2.32 | -1.3 | 2.66 | 0.7 | 0.37 | -0.89 | 0.62 | 1.21 | -0.22 |
| CCCN1CCC=C(c2ccc(Nc3nc(Nc4ccccc4C(N)=O)c4cc[nH]c4n3)c(C)c2)C1 | 9.03 | 29.9 | 76.7 | 7.28 | 37.6 | 8.97 | 47.6 | 22.5 | 59.8 | 31.1 |  | 36.1 | 69.3 | 2.18 | 7.53 | 5.19 | 22.5 | 3.79 | 28.3 | -2.97 |
| Nc1ncnc2occ(-c3ccc(NC(=O)Nc4cc(C(F)(F)F)cc(C(F)(F)F)c4)cc3)c12 | 3.1 | -0.4 | -1.46 | 1.06 | -2.08 | -0.62 | 1.87 | 1.49 | 2.74 | 0.5 | 1.8 | 1.91 | 1.31 | -0.06 | 4.1 | 0.86 | 2.88 | 1.68 | 3.96 | -1.28 |
